Test results: PubChem BioAssay (NCI)
Compounds without any hit were thinned out: in the full panel of roughly 79,000, 15% have a hit. Rule as the data show it: active = growth inhibition above about 70%; inactive = the rest.

How the values were obtained:
[1] = NCI Yeast Anticancer Drug Screen. Data for the rad50 strain (AID 155);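 also: 0% = growth of vehicle-only cultures of the same strain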; details: S. cerevisiae rad50 strain growth inhibition; at 50.0 µM; hits give high values
In short: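 Compounds were tested on a yeast strain with an engineered DNA damage repair alteration; the reported value is growth inhibition normalised to vehicle treatment.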

[2] = NCI Yeast Anticancer Drug Screen. Data for the mec2-1 strain (AID 157); details: S. cerevisiae mec2-1 strain, at 50.0 µM, hits give high values
In short: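 Vehicle-treated cultures served as reference for growth inhibition of compound-exposed mec2-1 yeast.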

[3] = NCI Yeast Anticancer Drug Screen. Data for the sgs1 mgt1 strain (AID 161);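 also: 0% = growth of cultures given vehicle only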; details: S. cerevisiae sgs1 mgt1 strain, at 50.0 µM, hits give high values
In short: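 Genetically altered yeast, compound exposure, growth inhibition relative to vehicle.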

[4] = NCI Yeast Anticancer Drug Screen. Data for the cln2 rad14 strain (AID 165);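 also: 0% = growth equal to vehicle treated cultures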; details: S. cerevisiae cln2 rad14 strain, at 50.0 µM, hits give high values
In short: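 Each compound was tested on cln2 rad14 yeast. Inhibition of growth was calculated against vehicle-exposed controls.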

[5] = NCI Yeast Anticancer Drug Screen. Data for the bub3 strain (AID 167); details: S. cerevisiae bub3 mutant strain, at 50.0 µM, hits give high values
In short: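 Growth of a checkpoint-deficient yeast mutant is measured after compound exposure. Values represent inhibition relative to vehicle.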

[6] = NCI Yeast Anticancer Drug Screen. Data for the mlh1 rad18 strain (AID 175); details: S. cerevisiae mlh1 rad18 strain growth inhibition; at 50.0 µM; hits give high values
In short: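 Vehicle-treated cultures served as the reference for growth inhibition in a yeast strain carrying DNA damage repair alterations exposed to each compound.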

Measured: growth inhibition

COc1ccc(C(=O)C(O)c2ccc(OC)cc2)cc1 (stereo not drawn)
inactive: [1] 8.15% | [2] -8.65% | [3] -1.55% | [4] -16.4% | [5] -4.35% | [6] 26.1%

c1ccc2c(CCNC3=NCCO3)cccc2c1
inactive: [1] -11.1% | [2] -16.6% | [3] -10.8% | [4] -7.5% | [5] -1.6% | [6] 1.45%

ClC1CC2CCC1C2 (stereo not drawn)
inactive: [1] 26.9% | [2] -20.8% | [3] 8.45% | [4] 7.75% | [5] -8.3% | [6] 9.1%

COC(=O)CCC(=O)CN1C(=O)c2ccccc2C1=O
inactive: [1] 14.8% | [2] 9.1% | [3] 4% | [4] 11.5% | [5] 14.1% | [6] 1.5%

ClC1=C(Cl)C2(Cl)CC1(Cl)C1CCCCC12 (stereo not drawn)
inactive: [1] 18.9% | [2] -10.4% | [3] 21.4% | [4] -17.4% | [5] 16.6% | [6] -10.6%

NNC(=O)CC(=O)N(C(=O)/C=C/c1ccccc1)c1ccc(Cl)cc1
inactive: [1] -11.9% | [2] -16.9% | [3] 15.1% | [4] 24% | [5] -14.5% | [6] 19.4%

CCOC(=O)CCCCCCCCC(=O)Nc1ccc(-n2[nH]c(=O)cc2C)cc1
inactive: [1] -2.6% | [2] -31% | [3] -27.6% | [4] 6.95% | [5] -4.1% | [6] -3.3%

CCCCCn1cnc2cc(N3CCOCC3)c([N+](=O)[O-])cc2c1=O
inactive: [1] 4.9% | [2] 34.9% | [3] 5.75% | [4] 8.2% | [5] 18.2% | [6] 14.3%

O=S(=O)(O)c1ccc2cc(O)ccc2c1
inactive: [1] 35.7% | [2] 14.6% | [3] 13.8% | [4] 14.5% | [5] 20.8% | [6] 28.4%

Cn1ccc2c(C(=O)c3ccccc3)cccc2c1=O
inactive: [1] 7.75% | [2] -5.7% | [3] -4.75% | [4] 9.7% | [5] 0.5% | [6] -10.5%

Nc1ncnc2c(C3OC(CO)C(O)C3O)nsc12 (stereo not drawn)
inactive: [1] -6.8% | [2] -23.6% | [3] -37.1% | [4] -15.2% | [5] -32.1% | [6] -38%

COC(=O)/C=C(\C(=O)OC)C1=C(N2CCCC2)CC(C)(C)CC1=O
inactive: [1] -7.8% | [2] -14.9% | [3] -14.1% | [4] -14.3% | [5] -14.3% | [6] -1.1%

COc1ccc(Cc2c[nH]c3cc(OC)c(OC)cc23)cc1OC
inactive: [1] -22.8% | [2] -9% | [3] 18.9% | [4] -57.8% | [5] 10.1% | [6] -1.4%

Cc1cc(O)c(/C=N/C(=S)NCCc2ccccc2)c(=O)o1
inactive: [1] -4.35% | [2] -29.5% | [3] -9.5% | [4] 10.3% | [5] 6.55% | [6] -20.6%

NS(=O)(=O)c1ccc(NC(=O)Nc2cccc(Cl)c2)cc1
inactive: [1] 1.35% | [2] 12.6% | [3] 15.5% | [4] -4.9% | [5] 46.4% | [6] -11.3%

CCC(CC)COC(=O)CC(CC(=O)OCC(CC)CC)C(=O)OCC(CC)CC
inactive: [1] -12.3% | [2] -4.85% | [3] 9.35% | [4] -20.1% | [5] 1.1% | [6] 24.6%

C(=N\NC1=NCCCCN1)/c1ccc2ccccc2c1
inactive: [1] 14.1% | [2] -1.75% | [3] -32% | [4] -34.6% | [5] -2.35% | [6] 7.6%

Nc1cccc(S(=O)(=O)Nc2c(N)nc(SCC(=O)O)[nH]c2=O)c1
inactive: [1] -15% | [2] -15.8% | [3] -19.7% | [4] -9.3% | [5] 11.9% | [6] 21.6%

Cc1cc(N=Nc2ccccc2)c2cccnc2c1N
inactive: [1] -3.85% | [2] -4.2% | [3] -7.5% | [4] 11.6% | [5] -5.15% | [6] 14.7%

O=C1C=CC[C@H](/C=C/c2ccccc2)O1
inactive: [1] 21.6% | [2] 31.8% | [3] 28.6% | [4] 24.4% | [5] 33.5% | [6] 48.9%

Clc1ccc2nsnc2c1Cl
inactive: [1] -0.1% | [2] -1.25% | [3] -3.75% | [4] -19.4% | [5] 7.8% | [6] 8.1%

COc1cc(C(O)C(CO)Oc2c(OC)cc(C3OCC4C(c5cc(OC)c(O)c(OC)c5)OCC34)cc2OC)ccc1O (stereo not drawn)
inactive: [1] 20.1% | [2] 1.4% | [3] -2.05% | [4] 10% | [5] -6.7% | [6] 15.2%

Cc1ccc(C(=O)c2ccc(C)cc2)cc1
inactive: [1] -2.55% | [2] -4.45% | [3] 13% | [4] -3.7% | [5] 6.3% | [6] 15.1%

COC(=O)c1cccc2c1-c1ccccc1C2=O
inactive: [1] 9.25% | [2] 11.9% | [3] -18.4% | [4] 5% | [5] 14% | [6] 11.6%

CCOC(=O)C1=NN(c2ccccc2)C(=O)/C1=C\N1C(=O)/C(=C/c2cccc(OC)c2O)SC1=S
inactive: [1] 30.5% | [2] 8.55% | [3] 31.6% | [4] 20.4% | [5] -0.35% | [6] 21.6%

Cn1c(=O)c2[nH]c(SCCc3ccccc3)nc2n(C)c1=O
inactive: [1] 0.65% | [2] 0.05% | [3] 6.15% | [4] -39.1% | [5] 10.3% | [6] -2.75%

O=[N+]([O-])C1C=Nc2ccccc2N=C1
inactive: [1] 19.7% | [2] -16.6% | [3] 18.1% | [4] 21.4% | [5] 5% | [6] 19.6%

CC(=O)OCc1ccc([N+](=O)[O-])cc1
inactive: [1] -1.65% | [2] 0.25% | [3] -8.8% | [4] 8.05% | [5] -6.05% | [6] 6.1%

Nc1nc(=S)c2[nH]cnc2[nH]1
inactive: [1] -19.6% | [2] -4.95% | [3] -21.4% | [4] -91.7% | [5] 9.55% | [6] -125%

CCC(=O)Oc1ccc(OCc2ccccc2)cc1
inactive: [1] -28.3% | [2] -57.8% | [3] -31.4% | [4] -4% | [5] -16.9% | [6] -25.9%

CCN(CC)CCOC(c1ccccc1)c1ccccc1
inactive: [1] 3.8% | [2] -9.75% | [3] -1.2% | [4] -10.8% | [5] -0.05% | [6] -11.8%

COCCOC(=O)C(O)c1ccccc1 (stereo not drawn)
inactive: [1] 23.9% | [2] 13.9% | [3] 9.05% | [4] 9% | [5] 12.8% | [6] 10.4%

Cn1c(N)c2c(=O)n(C)c3c(c2c(C#N)c1=O)CCSc1ccccc1-3
inactive: [1] -4.4% | [2] -6.35% | [3] 0.25% | [4] -36.5% | [5] -5.2% | [6] -1.9%

Cc1cc(C)c2[nH]c(=O)c(C)c(C)c2c1Br
inactive: [1] -0.5% | [2] 5.55% | [3] -7.2% | [4] -16.6% | [5] -1.3% | [6] -0.25%

CC(C)(O)CC(O)(C(F)(F)F)C(F)(F)F
inactive: [1] 14.3% | [2] -0.95% | [3] -3.25% | [4] -20.3% | [5] 3.35% | [6] 1.9%

CC(O)CNC(=O)CC(C)CC(C)(C)C (stereo not drawn)
inactive: [1] 45.7% | [2] 19.9% | [3] 24.9% | [4] 13.4% | [5] 25.4% | [6] 34%

O=C(O)CCC(=O)Oc1ccc(O)c2c1CCCC2=O
inactive: [1] -6.95% | [2] 1.65% | [3] -0.95% | [4] -17.8% | [5] -1.3% | [6] -9.15%

O=C(O)C1(NO)CCCCC1
inactive: [1] -6.9% | [2] 6.7% | [3] -11.8% | [4] -9% | [5] -12.6% | [6] -5.4%

COc1ccc(C=Nc2ccc(C(=O)O)cc2)cc1
inactive: [1] 0.5% | [2] 9.35% | [3] 1.45% | [4] -2.25% | [5] 13.9% | [6] -6.25%

CCC(=O)Oc1ccc(C(C)(C)C)cc1
inactive: [1] -5.85% | [2] -3.75% | [3] 1.95% | [4] -2.25% | [5] 11.1% | [6] 1.1%

Nc1cc(NC(=O)CO)cc(C(=O)O)c1
inactive: [1] 14.2% | [2] -1.15% | [3] -1% | [4] -0.4% | [5] 4.05% | [6] 7.1%

O=C(Cc1ccccc1)Nc1ccc(Br)cc1
inactive: [1] 6.15% | [2] 15.8% | [3] 15.5% | [4] -16.1% | [5] 13.7% | [6] 8.55%

NC(=O)N/N=C/c1ccccc1O
inactive: [1] 28.8% | [2] 11.2% | [3] 15% | [4] 5.95% | [5] -1.2% | [6] 6.75%
